From PubChem BioAssay (Tox21) come the findings set out here.

Values without a mark were called inactive. Records with an inconclusive call do not appear. Calls of active or inactive are those of the source. Unless noted, the call rests on the fitted dose curve; in most records, active means well fitted curve in the direction sought with a large enough effect in the repeat runs; inconclusive means weak or mixed curves; inactive means no such curve, though single readings can be large; an effect the other way counts as inactive or inconclusive.

Assay [1] is described as follows: qHTS assay to identify small molecule antagonists of the androgen receptor (AR) signaling pathway using the MDA cell line in the presence of 0.5 nM R1881 - cell viability counter screen (AID 1259242). Further: nearly all actives have a fitted effect of over 45% in size. Further: potency means the concentration at half of the fitted maximal effect. The method in brief:
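Concentration-response screen of compounds for toxicity in MDA-kb2 reporter cells: 16 hr at 37C with 0.5 nM R1881, endpoint live-cell protease fluorescence measured in the reporter wells.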

Assay [2] is described as follows: qHTS assay to identify small molecule HDAC inhibitors (AID 1259364).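 Further: wild-type HCT-116 cells with endogenous class I/II HDAC activity; top concentration of the series differs between compounds; nearly all actives have a fitted effect of over 45% in size.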 An outline of the steps: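 Screening used wild-type human colon HCT-116 cells incubated overnight, dosed with compounds for 2 hours, and assayed with a homogeneous luminogenic HDAC I/II reagent for 30 minutes at room temperature.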
Assay [3] in a line: qHTS assay to identify small molecule HDAC inhibitors - cell viability counter screen (AID 1259365). Further: series mostly up to about 92 µM; nearly all actives have a fitted effect of over 50% in size. The method in brief:
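HCT-116 (wild type), 1,500 cells/well, overnight 37C/5% CO2; compound in DMSO 2hr; CellTiter-Glo 30min RT; luminescence read.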

Assay [4] is described as follows: qHTS assay to identify small molecule antagonists of the sonic hedgehog signaling (Shh) pathway - cell viability counter screen (AID 1259367). Further: nearly all actives have a fitted effect of over 55% in size. Further: potency means the concentration at half of the fitted maximal effect. An outline of the steps: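 Cytotoxicity was assessed in parallel with Shh reporter activity by measuring live-cell protease fluorescence (CellTiter-Fluor) in NIH/3T3 cells stably carrying Gli1-Luc, treated with compound under conditioned medium stimulation for 23 hr plus 1 hr reagent incubation.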

Assay [5] is described as follows: qHTS assay to identify small molecule agonists of the sonic hedgehog signaling (Shh) pathway (AID 1259368; calls by dose curve;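 further: NIH/3T3-derived 3T3Gli1-Luc cells carrying a stable Gli1-driven firefly luciferase reporter; series mostly up to about 92 µM; nearly all actives have a fitted effect of over 15% in size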). The method in brief:
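Hedgehog pathway agonism scored by increased firefly luciferase luminescence in 3T3Gli1-Luc cells treated 24 hr at 37 C; detection used a 30 min room-temperature reagent incubation.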

Assay [6] is described as follows: qHTS assay to identify small molecule antagonists of the sonic hedgehog signaling (Shh) pathway (AID 1259369; calls by dose curve; further: nearly all actives have a fitted effect of over 45% in size; further: potency means the concentration at half of the fitted maximal effect). An outline of the steps: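 NIH/3T3 stable Gli1-Luc clone, 2,000 cells/well, 4hr settle; cpd + conditioned medium 24hr; Luc reagent 30min RT; luminescence.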
Assay [7] has as its target Thyrotropin receptor (Homo sapiens) (UniProt P16473). In words: qHTS assay to identify small molecule antagonists of the thyroid stimulating hormone receptor (TSHR) signaling pathway (AID 1259385; calls by dose curve; further: nearly all actives have a fitted effect of over 20% in size). The method in brief: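 TSHR-HEK293 cells were plated and held 18 h at 37C/5% CO2, then given compound plus Ro20-1724 and stimulated with TSH at 1.5 ng/mL final. After 30 min at room temperature, cAMP was detected with cAMP-d2/anti-cAMP-cryptate (1 h) by fluorescence.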

Assay [8] in a line: qHTS assay to identify small molecule agonists of the estrogen receptor alpha (ER-alpha) signaling pathway in the presence of an antagonist - cell viability counter screen (AID 1259386).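 Further: cells exposed to compounds for 22 h at 37 °C before the viability read; nearly all actives have a fitted effect of over 30% in size.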 Further: potency means the concentration at half of the fitted maximal effect. On activity change, negative = cytotoxicity: series mostly up to about 92 µM. The method in brief: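 The test measures whether compounds kill ER-alpha reporter cells (VM7Luc4E2) under antagonist co-treatment (ICI-182,780, 10.0nM). Fluorescence from CellTiter-Fluor is read after a 22hr exposure.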

Assay [9] is described as follows: qHTS assay to identify small molecule phospholipidosis (PLD) inducers (AID 1259344; active means well fitted curve in the direction sought with a large enough effect; an effect the other way counts as inactive or inconclusive). The method in brief:
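Cells (HepG2, 900 per well) attach for 4 h, receive LipidTOX Red and compound together, incubate 24 h at 37 C, are fixed 30 min with paraformaldehyde/Hoechst, then imaged at one site per well.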

Assay [10] in a line: qHTS assay to identify small molecule agonists of the sonic hedgehog signaling (Shh) pathway - cell viability counter screen (AID 1259366). Further: nearly all actives have a fitted effect of over 50% in size. Further: potency means the concentration at half of the fitted maximal effect. An outline of the steps:
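CellTiter-Fluor fluorescence read-out, 1 hr at 37C, added after 23hr compound exposure. Cells: 3T3 Gli1-Luc, an NIH/3T3 clone with stably integrated Gli1-Luc reporter, plated 4hr before compound.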

The nature of assay [11]: qHTS assay to identify small molecule agonists of the androgen receptor (AR) signaling pathway in the presence of an antagonist - cell viability counter screen (AID 1259379). Further: nearly all actives have a fitted effect of over 25% in size. Further: potency means the concentration at half of the fitted maximal effect.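 On activity change, negative = cytotoxicity: MDA-kb2 human breast cancer cells carrying an MMTV luciferase reporter; series mostly up to about 92 µM.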 The method in brief: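 MDA-kb2 viability measured by CellTiter-Fluor fluorescence in the same wells as the luciferase signal; nilutamide 3.0uM final; 15-point compound titration; 16 hr at 37C.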
Assay [12] is described as follows: qHTS assay to identify small molecule agonists of the estrogen receptor beta (ER-beta) signaling pathway - cell viability counter screen (AID 1259380). Further: nearly all actives have a fitted effect of over 30% in size. Further: potency means the concentration at half of the fitted maximal effect. The method in brief:
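Measured: luminescence from CellTiter-Glo after 30 min at room temperature, added to wells already read for the LiveBLAzer FRET reporter (2 hr substrate); ER-beta-UAS-bla HEK293T cells had 16 hr compound treatment at 37C, 5% CO2.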

The nature of assay [13]: qHTS assay to identify small molecule antagonists of the estrogen receptor beta (ER-beta) signaling pathway - cell viability counter screen (AID 1259382). Further: nearly all actives have a fitted effect of over 55% in size. Further: potency means the concentration at half of the fitted maximal effect. On activity change, negative = cytotoxicity: series mostly up to about 92 µM. The method in brief:
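Readout: luminescence, CellTiter-Glo, same wells as bla assay. System: ER-beta-UAS-bla GripTite HEK293T, 2% charcoal-stripped FBS. Exposure: compounds plus 1nM 17-beta-estradiol, 16 hr, 37C.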

The nature of assay [14]: qHTS assay to identify small molecule agonists or antagonists of the thyroid stimulating hormone receptor (TSHR) signaling pathway - wild type cell line counter screen (AID 1259384; calls by dose curve). The method in brief: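 Wild-type HEK293 cells were plated 18 h at 37 C/5% CO2, pin-dosed with compound plus Ro20-1724 medium, held 30 min at room temperature, then given cAMP-d2 and anti-cAMP-cryptate; fluorescence was read after 1 h. Fifteen concentrations, triplicate.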

Assay [15] deals with Estrogen receptor beta (Homo sapiens) (UniProt Q92731). In words: qHTS assay to identify small molecule agonists of the estrogen receptor beta (ER-beta) signaling pathway (AID 1259377; active means well fitted activation curve with a large enough effect in the signal ratio in the repeat runs, not every such curve was filed as active; the % refers to the signal ratio). An outline of the steps:
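Beta-lactamase reporter readout: fluorescence of LiveBLAzer B/G FRET substrate after 2 h at room temperature, following 16 h compound treatment of ER-beta-UAS-bla HEK293T cells at 37C in 2% charcoal-stripped FBS medium.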

The target is the same in assay [16]. In words: qHTS assay to identify small molecule antagonists of the estrogen receptor beta (ER-beta) signaling pathway (AID 1259378; active means well fitted inhibition curve with a large enough effect in the signal ratio in the repeat runs, not every such curve was filed as active; the % refers to the signal ratio; further: potency means the concentration at half of the fitted maximal effect). The method in brief:
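ER-beta-UAS-bla HEK293T (GripTite) cells in 2% charcoal-stripped FBS medium were preincubated 6 hr at 37C, dosed with compound, then stimulated with 1 nM E2 (final) for 16 hr; beta-lactamase reporter read by B/G FRET fluorescence after 2 hr substrate loading.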

For assay [17], the target named is Androgen receptor (Homo sapiens) (UniProt P10275). Briefly: qHTS assay to identify small molecule agonists of the androgen receptor (AR) signaling pathway in the presence of an antagonist (AID 1259381; calls by dose curve; further: nearly all actives have a fitted effect of over 15% in size). An outline of the steps: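 Luminescent ONE-Glo read, 30min at room temperature, follows 16hr compound exposure (15 concentrations) of MDA-kb2 cells at 37C, 0% CO2, with nilutamide added at 3.0uM final.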
Sequence of Androgen receptor (Homo sapiens) (P10275 whole entry, looked up): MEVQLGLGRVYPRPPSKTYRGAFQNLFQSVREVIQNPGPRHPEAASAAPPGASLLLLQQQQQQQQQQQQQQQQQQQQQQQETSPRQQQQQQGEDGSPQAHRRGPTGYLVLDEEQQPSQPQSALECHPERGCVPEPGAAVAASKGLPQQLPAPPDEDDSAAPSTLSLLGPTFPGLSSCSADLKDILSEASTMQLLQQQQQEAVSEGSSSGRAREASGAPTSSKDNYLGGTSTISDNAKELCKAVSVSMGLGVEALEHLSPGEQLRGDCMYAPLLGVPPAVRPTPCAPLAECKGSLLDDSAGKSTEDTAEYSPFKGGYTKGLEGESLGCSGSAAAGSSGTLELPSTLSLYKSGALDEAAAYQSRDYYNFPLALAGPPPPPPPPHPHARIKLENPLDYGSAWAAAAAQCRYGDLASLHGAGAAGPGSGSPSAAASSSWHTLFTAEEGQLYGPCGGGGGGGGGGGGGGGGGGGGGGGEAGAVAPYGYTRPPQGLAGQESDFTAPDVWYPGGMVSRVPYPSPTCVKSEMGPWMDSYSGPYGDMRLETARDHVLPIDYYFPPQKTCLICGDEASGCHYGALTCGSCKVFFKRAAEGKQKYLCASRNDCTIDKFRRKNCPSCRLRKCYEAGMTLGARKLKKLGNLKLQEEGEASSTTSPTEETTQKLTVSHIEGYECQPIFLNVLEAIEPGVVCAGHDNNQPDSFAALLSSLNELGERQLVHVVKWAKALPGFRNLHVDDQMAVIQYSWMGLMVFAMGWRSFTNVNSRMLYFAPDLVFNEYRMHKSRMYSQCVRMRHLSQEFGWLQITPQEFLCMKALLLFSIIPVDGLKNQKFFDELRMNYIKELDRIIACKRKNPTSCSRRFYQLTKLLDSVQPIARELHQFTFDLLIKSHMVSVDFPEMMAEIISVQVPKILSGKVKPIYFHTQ
On the % scale 0 is the no-effect control and ±100 the full control effect.

Sequence of Thyrotropin receptor (Homo sapiens) (P16473 whole entry, looked up): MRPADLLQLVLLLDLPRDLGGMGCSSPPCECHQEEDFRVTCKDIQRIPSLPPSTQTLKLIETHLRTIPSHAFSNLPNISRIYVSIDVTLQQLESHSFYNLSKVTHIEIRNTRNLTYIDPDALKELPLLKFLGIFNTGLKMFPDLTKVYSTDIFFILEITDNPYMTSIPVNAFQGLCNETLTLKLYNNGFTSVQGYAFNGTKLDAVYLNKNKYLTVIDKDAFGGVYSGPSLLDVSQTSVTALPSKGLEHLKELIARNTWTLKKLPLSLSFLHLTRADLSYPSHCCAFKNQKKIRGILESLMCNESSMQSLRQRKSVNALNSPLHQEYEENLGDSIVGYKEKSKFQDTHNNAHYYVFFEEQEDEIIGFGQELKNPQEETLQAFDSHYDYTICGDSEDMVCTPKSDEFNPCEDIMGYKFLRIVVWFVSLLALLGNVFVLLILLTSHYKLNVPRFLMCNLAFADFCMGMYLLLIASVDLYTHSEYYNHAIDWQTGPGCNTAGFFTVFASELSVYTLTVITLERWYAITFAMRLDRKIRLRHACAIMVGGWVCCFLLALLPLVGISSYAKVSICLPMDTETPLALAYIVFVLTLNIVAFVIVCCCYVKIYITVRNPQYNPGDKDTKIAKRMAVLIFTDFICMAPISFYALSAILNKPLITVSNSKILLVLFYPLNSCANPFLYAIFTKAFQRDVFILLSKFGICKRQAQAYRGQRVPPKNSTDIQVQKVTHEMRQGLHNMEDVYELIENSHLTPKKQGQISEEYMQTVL
Sequence of Estrogen receptor beta (Homo sapiens) (Q92731 whole entry, looked up): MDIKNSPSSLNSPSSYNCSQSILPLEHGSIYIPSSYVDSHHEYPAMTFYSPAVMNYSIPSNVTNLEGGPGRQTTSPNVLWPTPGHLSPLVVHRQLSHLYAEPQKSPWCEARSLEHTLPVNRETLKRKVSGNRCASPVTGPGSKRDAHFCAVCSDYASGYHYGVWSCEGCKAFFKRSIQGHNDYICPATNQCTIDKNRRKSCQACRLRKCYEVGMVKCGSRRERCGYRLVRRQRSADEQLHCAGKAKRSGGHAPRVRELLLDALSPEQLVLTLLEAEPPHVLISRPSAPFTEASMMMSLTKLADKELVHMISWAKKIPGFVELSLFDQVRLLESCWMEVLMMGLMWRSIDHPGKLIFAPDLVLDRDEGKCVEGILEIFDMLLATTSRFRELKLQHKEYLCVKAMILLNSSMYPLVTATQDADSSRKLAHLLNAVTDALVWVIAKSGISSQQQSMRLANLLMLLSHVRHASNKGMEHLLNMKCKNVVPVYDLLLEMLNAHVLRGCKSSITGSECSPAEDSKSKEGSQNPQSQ

With `Oc1cccc2cc3cccc(O)c3c(O)c12`, the Potency result in [1], in [2], in [3], in assay [4], in assay [5] and in [6] was “inactive” each time. Moreover, the Potency entry in [7] and in assay [8] was “inactive” throughout.
For `CC(NN)c1ccccc1` (stereo unspecified), the viability change, negative = cytotoxic in assay [1] is -1.49% [at 19 µM]; in assay [10], 2.68% [at 19 µM]. Besides, the Potency entry in [9] and in assay [4] was “inactive” each time. The results for the activity change, negative = inhibition in [2], in assay [6] and in [7] were 0.741% [at 19 µM], 19.3% [at 19 µM] and -2.3% [at 19 µM], respectively. Also, the activity change, negative = cytotoxicity was 0.995% [at 19 µM] in assay [3]; -0.324% [at 19 µM] in assay [11]; -2.17% [at 19 µM] in assay [12]; 1.73% [at 19 µM] in assay [13]; -1.38% [at 19 µM] in assay [8]. For the same molecule, the cAMP activity change in assay [14] was 0.522% [at 18.9 µM].
Turning to `CCN(C(=O)c1cc(C)cc(OC[C@H](C)Nc2ccncc2)c1)C(C)C`, the Potency result in assay [1], in [2], in assay [3], in [10], in [4] and in [5] was “inactive” in each case. For the same molecule, the Potency result in [11], in assay [13] and in assay [7] was “inactive” in each case. Moreover, in [14], the outcome was inactive.
Regarding `C1CCCC1`, the Potency entry in [1], in assay [2], in [3], in assay [10], in [4] and in [5] was “inactive” throughout. In addition, the Potency entry in [6], in [15], in assay [16], in assay [11], in assay [12] and in [13] was “inactive” in each case. The Potency result in assay [7] and in assay [8] was “inactive” throughout. In addition, in [14], the molecule was classed as inactive.
As for `COc1cc(/C=C/C(=O)O[C@H]2CC[C@]34C[C@]35CC[C@]3(C)[C@@H]([C@H](C)CCC=C(C)C)CC[C@@]3(C)[C@@H]5CC[C@H]4C2(C)C)ccc1O`, the Potency result in assay [1], in assay [9], in assay [3], in assay [10], in [4] and in assay [5] was “inactive” in each case. Further, the Potency entry in assay [11], in assay [12] and in assay [8] was “inactive” in each case.
On to `CC(C)OC(=O)c1cc2c(OCC(O)CNC(C)(C)C)cccc2[nH]1` (stereo unspecified), for which the Potency result in assay [1], in assay [2], in [3], in [4], in assay [5] and in assay [15] was “inactive” in each case. Also, the Potency entry in assay [16], in assay [11], in [17], in assay [7] and in assay [8] was “inactive” in each case. In addition, in assay [6], the Potency was 2.66 µM (active). In addition, in assay [14], the molecule was classed as inactive.
Regarding `CCN(CC)CCNC(=O)c1c(C)[nH]c(/C=C2\C(=O)Nc3ccc(F)cc32)c1C`, the Potency in assay [1] is 29.8 µM (active); in [10], 5.96 µM (active); in assay [4] it was 13.3 µM (active); in assay [16] it was 33.5 µM (active); in [11] it was 29.8 µM (active); in assay [12], 11.9 µM (active). Besides, the values for the Potency in [13] and in assay [8] were 11.9 µM (active) and 2.98 µM (active), respectively. The Potency result in [2], in [3] and in [5] was “inactive” throughout.
Regarding `C[C@H]1[C@H]2CC[C@H]3[C@@H]4CC=C5C[C@@H](N(C)C)CC[C@]5(C)[C@H]4CC[C@]23CN1C`, the Potency result in assay [1], in assay [9], in assay [2], in assay [3], in assay [4] and in assay [5] was “inactive” each time. In addition, the Potency entry in [6], in [15], in assay [16], in assay [17], in assay [13] and in [7] was “inactive” each time. For the same molecule, the Potency result in assay [8] was “inactive”.
For `[Cl][Au]([Cl])[Cl]`, the Potency is 24.3 µM (active) in assay [1]; 3.86 µM (active) in assay [10]; 4.86 µM (active) in [4]; 0.172 µM (active) in assay [6]; 54.5 µM (active) in [11]; 43.3 µM (active) in assay [8]. Further, the Potency entry in assay [2] and in assay [3] was “inactive” throughout. Moreover, the call in assay [14] was inactive.
